Assay outcomes: PubChem, National Center for Advancing Translational Sciences (NCATS)
Only some compounds are listed: those with a hit (about 11% of all), similar ones and a draw of the others.
HPGD inh: HPGD (human) dehydrogenase inhibition; P15428; purified HPGD, NADH fluorescence kinetic, PGE2 substrate; Potency, µM, inactives show at the highest dose activity change, negative = inhibition, usual class: inhibitors; 4.3% of 150,000 active; AID 894; also: potency is read from the fitted curve at half-maximal effect
Target sequence (P15428 whole entry, looked up): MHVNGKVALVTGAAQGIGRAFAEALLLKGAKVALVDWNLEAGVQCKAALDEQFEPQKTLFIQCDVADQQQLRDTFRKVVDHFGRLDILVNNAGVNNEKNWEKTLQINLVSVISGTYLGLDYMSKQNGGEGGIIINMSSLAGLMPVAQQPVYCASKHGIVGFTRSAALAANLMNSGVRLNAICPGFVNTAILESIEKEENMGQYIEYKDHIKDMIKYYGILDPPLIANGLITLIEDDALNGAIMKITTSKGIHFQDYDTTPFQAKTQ
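20 nM HPGD preincubated 15 min at room temperature with compound in 50 mM Tris-HCl pH 8, 0.01% Tween 20. Started with 1 mM NAD+ and 30 uM prostaglandin E2; NADH fluorescence (360/450 nm) read 5 times over 30-s intervals, last minus first.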
IMPase cell inh: IMPase inhibition in cells. P97697. CHO-M1 cells, IP1 accumulation, HTRF TR-FRET ratio. inhibition (IP1 accumulation), % at 46.1 µM. 120,000 tested, under 10 active. AID 901; active = well fitted curve in the direction sought with a large enough effect in the signal ratio, not every such curve was filed as active; inconclusive = small, poorly fitted or top-dose-only effect, or a change in a side signal; inactive = no such curve, though single readings can be large or run the other way; the % refers to the signal ratio;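 also: cells stimulated with carbachol in lithium chloride buffer; plate controls were DMSO basal wells for no effect and reference inhibitor wells for full effect; higher means more IMPase inhibition seen as more IP1 and lower FRET ratio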
Target sequence (P97697 whole entry, looked up): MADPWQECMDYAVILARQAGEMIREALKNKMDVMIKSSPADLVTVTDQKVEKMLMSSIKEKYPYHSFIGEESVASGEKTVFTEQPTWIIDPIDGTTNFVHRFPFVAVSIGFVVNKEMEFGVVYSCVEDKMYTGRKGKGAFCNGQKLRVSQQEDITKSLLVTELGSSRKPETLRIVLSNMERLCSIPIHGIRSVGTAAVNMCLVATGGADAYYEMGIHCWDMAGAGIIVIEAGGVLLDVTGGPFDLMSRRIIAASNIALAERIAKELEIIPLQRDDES
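Cellular IMPase inhibition is scored as a rise in cytosolic IP1, detected by competitive TR-FRET between d2-labelled IP1 and a europium anti-IP1 antibody. M1-expressing CHO cells were stimulated with carbachol for 30 min at 37C, with lithium (50 mM LiCl) present in the buffer.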
IMPase Li cell: membrane-permeable IMPase blocker, potentiated with lithium | Potency, µM (series often up to 59.4 µM), for the others: at the top dose activity, negative = IMPase inhibition, usual class: inhibitors | CHO-M1 cells, IP1 TR-FRET (IP-One), carbachol + lithium | AID 1457 | 0.35% of 210,000 active; active = well fitted curve in the direction sought with a large enough effect; inconclusive = small, poorly fitted or top-dose-only effect, or another doubt; inactive = no such curve, though single readings can be large; an effect the other way counts as inactive or inconclusive;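 also: IP1 builds up when IMPase is blocked and the TR-FRET signal falls; potency is read from the fitted curve at half-maximal effect; plate controls were basal vehicle for no effect and high inhibitor control for full effect; nearly all actives have a fitted effect of over 50% in size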
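Test compounds were applied to CHO-M1 cells previously cultured for 16–30 h at 2000 per well. A small lithium amount accompanied them; after 30 min at 37C, IP1 was quantified by TR-FRET.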
12-hLO inh: blocks human 12-lipoxygenase activity; Potency, µM (titrated, usually from 57.1 µM), for the others: at the highest dose activity change, negative = inhibition, actives largely listed as inhibitors; purified 12-hLO, xylenol orange hydroperoxide absorbance; P18054; AID 1452; 0.12% of 150,000 active; active = well fitted curve in the direction sought with a large enough effect; inconclusive = small, poorly fitted or top-dose-only effect, or another doubt; inactive = no such curve, though single readings can be large; an effect the other way counts as inactive or inconclusive; also: potency is read from the fitted curve at half-maximal effect; nearly all actives have a fitted effect of over 55% in size
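Lipoxygenase turnover measured by absorbance at 573 and 405 nm after Fe-XO development. Human 12hLO 150 nM, arachidonate 40 uM, pH 7.0 Hepes buffer with detergent; 15 min compound preincubation, 30 min reaction.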
ALDH1A1 inh: inhibitors of human aldehyde dehydrogenase 1A1. Potency, µM (top dose mostly 75.3 µM), inactives show at the highest dose activity, negative = inhibition, usual class: inhibitors. P00352. 7.3% of 220,000 active. Purified ALDH1A1, NADH fluorescence, propionaldehyde substrate;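 also: potency is read from the fitted curve at half-maximal effect; plate controls were no enzyme wells and a reference inhibitor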
PNC assembly inh: inhibitors of perinucleolar compartment assembly; AID 2417; PC3M PTB-GFP, PNC prevalence imaging, 16 h; stronger effect = lower value; 3.1% of 140,000 active; activity change (PNC), negative = inhibition, % at 10 µM;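 active = readout at or below -70, meaning at least 70% loss of cells showing the perinucleolar compartment, a nuclear body marking cancer cells; inconclusive = readout between -30 and a set limit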;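 also: plate controls were DMSO wells for no effect and camptothecin positive control wells for full effect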
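Compounds are pinned in duplicate onto adhered PC3M cells stably expressing GFP-tagged PTB and incubated 16 h at 37 C. Cells are then fixed, nuclei stained with Hoechst, and PNC-positive cells counted.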
The depositor's hits bear a star; ? = inconclusive; . = no result shown; ! = not active in a repeat; [ ] = dose if it differs, or a comment. Unless noted, calls follow the shape of the dose curve; as a rule, active = well fitted inhibition curve with a large enough effect (not every such curve was filed as active); inconclusive = small, poorly fitted or top-dose-only effect, or another doubt; inactive = no such curve, though single readings can be large or run the other way. Unless noted, % is scaled to controls: 0 for no effect and ±100 for the full control effect.

SMILES | HPGD inh | IMPase cell inh | IMPase Li cell | 12-hLO inh | ALDH1A1 inh | PNC assembly inh
Cc1ccc(OCC(=O)c2cc(C)n(CC(F)(F)F)c2C)c([N+](=O)[O-])n1 | . | . | 3.4% | . | 20µM* | .
COC(=O)c1ccc(CN(C(C)=O)c2ccccc2)o1 | -5.3% | 6.4 | -0.4%[38.3 µM] | -1.4% | 20µM* | -11.8
O=C(O)c1[nH]c(=O)[nH]c(=O)c1CN1CCCCC1 | -10.0% | . | 0.9% | -3.4%[11.4 µM] | 8.9%[13.5 µM] | .
Cc1ccc(-c2nnc3sc(C4COc5ccccc5O4)nn23)cc1 (centres undefined) | -27.8% | 8.8 | 7.6%[38.3 µM] | -9.5% | ? | -26.0
C/C(N)=C(/C#N)C(=O)CSc1nc2ccccc2c(=O)n1CCCO | -5.6% | . | -8.1% | -1.6% | ? | ?
CC(CCc1ccccc1)NC(=O)/C=C/c1ccccc1 (centres undefined) | -3.8% | 7.0 | -5.4%[38.3 µM] | -3.4% | 11.2µM* | 52.1
CCOC(=O)C1CCN(Cc2ccc(N(C)C)cc2)CC1 | -3.0% | 14.3 | 22.1%[38.3 µM] | -4.6% | -11.5% | -27.6
CC1CCN(C(=O)c2ccc3c(c2)OCCO3)CC1 | 0.398µM* | 3.5 | -5.6%[38.3 µM] | -0.6% | -4.2% | ?
Cc1ccc(N=Cc2cccc(O)c2O)c(C)c1 | 3.16µM* | 3.0 | 14.7%[38.3 µM] | ? | ? | ?
COc1ccc(C2Nc3ccccc3C(=O)N2c2ccc(C)cc2)cc1Cn1cc([N+](=O)[O-])cn1 (centres undefined) | -18.9% | 7.1 | 15.1%[38.3 µM] | -3.6% | 28.2µM* | 14.4
COc1ccc2c(c1)sc(=N)n2C | . | . | -0.7% | . | 20µM* | .
O=C1c2ccccc2C(=O)N1CCCCSc1nc2ccccc2o1 | 25.1µM* | -2.8 | 41.5%[38.3 µM] | -3.5% | ? | 0.2
COc1c(O)cc2oc3cc(O)c(CC=C(C)C)c(O)c3c(=O)c2c1CC=C(C)C | 28.2µM*! | 1.3 | 9.4% | ? | -1.8% | .
CCNc1ncc2nc(-c3cccc(C#N)c3)c(=O)n(Cc3cccc(OC)c3)c2n1 | . | . | -10.8% | . | 10.5% | .
CC(C)c1ccc(/C=C/C(=O)NCc2ccc(S(N)(=O)=O)cc2)cc1 | . | . | 10.6% | . | 28.2µM* | .
CCc1ccc2c(CN3CCN(S(=O)(=O)c4cccs4)CC3)cc(=O)oc2c1 | -19.5% | -11.5 | 11.5% | -2.6% | 12.6µM* | ?
CC(=O)/C(=C\c1ccccc1F)C(=O)c1ccccc1 | -10.2% | . | 5.9% | -6.5%[11.4 µM] | 1.0%[13.5 µM] | .
CC(C)(C)N1CC(c2nc3ccccc3n2CCOc2ccccc2)CC1=O (centres undefined) | -6.9% | 7.8 | -11.0%[38.3 µM] | 1.4% | 3.16µM* | 19.7
CC1(C)Oc2ccc(NC(=O)C3COc4ccccc4O3)cc2O1 (centres undefined) | 20µM* | 7.1 | 6.1%[38.3 µM] | -8.8% | 0.0355µM* | 4.2
O=C(Nc1ccccc1F)c1cnccn1 | . | . | -1.8% | . | 7.0% | .
CCOCC(=O)Nc1ccccc1C(=O)O | . | . | 3.4% | . | 11.1% | .
O=C(CC1SC(=Nc2ccccc2)N(CCO)C1=O)Nc1ccccc1 (centres undefined) | . | . | -0.8% | . | -0.6% | .
O=C(N/N=C/c1c(O)n(-c2ccccc2Cl)c(=O)c2ccccc12)c1cccnc1 | . | . | 15.8% | . | 14.1µM* | .
CC(=O)c1ccc(Oc2ccc(C(C)=O)cc2)cc1 | ? | 0.1 | 20.0%[38.3 µM] | -1.0% | 9.4% | 136.7
COC(=O)[C@@]1(Cc2ccccc2)[C@H]2c3cc(C(=O)N(C)C)n(Cc4ccc(OC)c(OC)c4)c3C[C@H]2CN1C(=O)c1ccccc1 | -6.4% | . | -6.4% | -1.3% | 8.9% | .
O=C(O)c1ccc(N/N=C/c2ccc(OC(=O)c3ccccc3Cl)cc2)cc1 | 25.1µM* | . | 8.4% | 1.0% | 3.3% | ?
COc1cccc(Cn2c(=O)c(-c3cccc(C#N)c3)nc3cnc(OC)nc32)c1 | . | . | 12.2% | . | ? | .
Oc1cccc(-c2nc3ccccc3s2)c1 | -12.2% | -10.7 | 3.0%[38.3 µM] | -10.8% | -7.1% | ?
